The values that follow come from PubChem BioAssay (NCI).

This is part of a sample that, as a whole, favours compounds with a hit. Of some 83,000 tested, about 20% had one in any assay.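 Negative percent growth values reflect cell death: -40 means 40% of the cells present at the start died, and -100 means all died.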 Values without a mark were called inactive. Activity calls are given as the source filed them. How the source made its calls: active means growth percent below 10; inactive means the rest.

This assay has as its system HL-60(TB) leukemia. The experiment in a line: NCI-60 one-dose screen, 48 h (100 = growth as untreated, 0 = no growth, -100 = all killed). The following applies: 10 µM unless noted.
In the case of `CO[C@]12C=C/C(=C(/C(=O)OCc3cccnc3)C(=O)CCCCCCCC[C@]3(OC)C=C/C(=C(/C(=O)OCc4cccnc4)C(=O)CCCCCCCC1)O3)O2`, the growth is -29.3% (active).
Then `NC1=CC(=O)C(=O)c2cccnc21`, with 106%.
The figure for `Cc1cc([C@@H](C)Nc2ccccc2C(=O)O)c2nc(N3CCOCC3)cc(=O)n2c1` is 26.7%; for `COc1cc(-c2ccc[nH]2)[nH]c1/C=C1\N=C(C)C(C(=O)NC(C)C)=C1C` it is 26.1%.
Regarding `COc1ccc2c(c1)c(-c1cc(-c3cn(C)c4ccc(OC)cc34)on1)cn2C`, the growth is 101%.
Then `NC(=O)Nc1ccc(-n2cnc3cc(-c4ccc(O)cc4)ccc32)cc1`, with 95.4%; and `COc1ccc(/C=C2\NC(=S)NC2=O)cc1`, with 91.6%; and `Nc1ccc(N=Nc2ccccc2)c2cc(S(=O)(=O)O)ccc12`, with 103%.
Take `CNC(=O)c1cc(Oc2cccc3nc(NC(=O)Nc4ccc(F)cc4F)ccc23)ccn1`: the growth is 81.8%.
Then `O=Cc1ccc(Cl)c(Cl)c1`, with 106%; and `CC[C@]12C=CCN3CC[C@@]4(c5ccc(OC)cc5N(C)[C@H]4[C@@](O)(C(=O)OC)[C@@H]1OC(=O)CCCN1CCOCC1)[C@@H]32`, with 97.5%; and `COC(=O)C1NC(=S)N(c2ccc(Cl)cc2)C1/C=C/c1ccccc1` (stereo not given), with 92.8%.
The figure for `O=C(Nc1cccc(F)c1)Nc1cccc(Cl)c1` is -10.6% (active); for `Cn1cc(-c2nc(-c3c[nH]c4ccncc34)cs2)c2cc(Br)ccc21` it is -61.4% (active); for `CCn1cc(CNc2ccc(C(=O)Nc3ccc4ccccc4c3)cc2)c(C)n1` it is 79.8%.
Then `N#C/C(=C\c1cc(O)c(O)c(O)c1)C(N)=O`, with 69.5%; and `O=C1C2CC=CCC2C(=O)N1CNc1ccc(Cl)cc1` (stereo not given), with 52.9%.
For the compound `CCOC(=O)/C(C#N)=C\c1c[nH]c2ccccc12`, the growth was 104%.
Regarding `COc1cc2nc3c(=O)n(CCN(C)C)cnn3c(=O)c2cc1OC`, the growth is 106%.
As to `Cc1n(Cc2ccc3ccccc3c2)c(Cl)c(Cl)[n+]1Cc1ccc2ccccc2c1`, the growth is -34.6% (active).
Then `O=C(Nc1ccc(F)cc1F)c1cc(I)ccc1O`, with -34.5% (active); and `Fc1c[c-]c(-c2ccccn2)c(F)c1.[CH3-].[Pt+2].c1ccc(P(C[PH+](c2ccccc2)c2ccccc2)c2ccccc2)cc1`, with -24.2% (active); and `O=C(N/N=C\c1ccc(Cl)cc1)C(=O)N/N=C\c1ccc(Cl)cc1`, with 108%.
Then `COc1ccc(C(=O)/C=C/c2cc(-c3ccc(OC)c(OC)c3)n[nH]2)cc1OC`, with -25.4% (active); and `CCN(CC)c1ccc(/C=N/NC(=O)CSc2nc3ccccc3c(=O)n2CCc2ccc(S(N)(=O)=O)cc2)c(O)c1`, with -18.7% (active).
